# Compounds with a hit are over-represented: about 4% of the library has one in this group of screens.
# FBA Mtb inh – Mtb fructose-bisphosphate aldolase inhibition; 360,000 compounds, 2.3% hits; inhibition, % at 1 µM; P9WQA3; purified M. tuberculosis FBA, fluorescence read-out; in the data active = inhibition above about 27%
# Target sequence (P9WQA3 whole entry, looked up): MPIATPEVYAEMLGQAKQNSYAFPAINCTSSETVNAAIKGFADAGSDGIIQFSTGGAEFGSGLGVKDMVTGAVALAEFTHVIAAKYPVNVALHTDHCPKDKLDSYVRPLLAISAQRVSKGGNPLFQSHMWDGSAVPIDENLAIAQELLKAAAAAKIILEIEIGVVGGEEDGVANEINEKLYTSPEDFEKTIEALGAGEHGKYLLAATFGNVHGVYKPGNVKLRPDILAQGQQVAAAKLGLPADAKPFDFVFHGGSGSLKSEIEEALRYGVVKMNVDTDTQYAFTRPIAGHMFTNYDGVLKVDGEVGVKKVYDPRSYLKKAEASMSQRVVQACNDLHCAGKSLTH
# Mtb bLac sens – beta-lactam sensitization of Mtb H37Rv; M. tuberculosis H37Rv growth with meropenem, percent inhibition; inhibition, % at 25 µM; 330,000 compounds, 0.27% hits;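 also: growth measured after seven days incubation then overnight dye step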
# Rv3671c inh – inhibits the M. tuberculosis serine protease Rv3671c; inhibition, % at 5.96 µM; AID 2606; P9WHR9; 320,000 compounds, 0.048% hits; in the data active = inhibition above about 38%;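 also: extracellular domain of Rv3671c used as enzyme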
# RecA intein inh – blocks M. tuberculosis RecA intein splicing; P9WHJ3; cell-free RecA intein splicing, fluorescence; inhibition, % (concentration not given with the values); 290,000 compounds, 0.75% hits; AID 2221; in the data active = inhibition above about 30%; inconclusive = no clear call, values can overlap the other calls
# Mtb UGM inh – blocks M. tuberculosis UGM enzyme; P9WIQ1; purified UGM, fluorescence polarization probe displacement; inhibition, % at 10 µM; 320,000 compounds, 0.06% hits; in the data active = inhibition above about 10%, passing the limit was not always enough; inconclusive = no clear call, values can overlap the other calls
# GDH-TPI inh – inhibits GDH-TPI coupling enzymes, artifact for Mtb FBA screen; GDH-TPI coupled enzyme counterscreen, NADH absorbance; inhibition, % at 4.8 µM; 360,000 compounds, 1.2% hits; AID 588335; in the data active = inhibition above about 30%
# GFP chromo cs – counter-screen GFP chromophore formation inhibition; cell-free GFP chromophore formation, fluorescence; AID 434968; EC50, µM; shares compounds with RecA intein inh; 2,100 compounds, 83% hits
# Numbers stand for hits; - = inactive; ? = inconclusive; . = no result given. Unless noted, no rule for the calls is given here.
SMILES,FBA Mtb inh,Mtb bLac sens,Rv3671c inh,RecA intein inh,Mtb UGM inh,GDH-TPI inh,GFP chromo cs
COc1ccccc1NC(=O)CN(c1ccccc1)S(=O)(=O)c1ccccc1,-,-,-,-,-,-,.
N#CC1=C(N)Oc2n[nH]c(-c3cccs3)c2C1c1ccco1 (stereo unspecified),-,-,-,83,-,-,18
Oc1cccc(Nc2nc(-c3ccccc3Cl)nc3ccccc23)c1,-,-,-,35.0,-,-,-
O=C(NCCc1c[nH]c2ccccc12)c1ccc2[nH]c(=O)c(=O)[nH]c2c1,-,-,-,-,-,-,.
Cc1ccc(NC(=O)Cn2c(O)c(N=NC(=O)c3ccncc3)c3ccccc32)cc1,-,-,-,-,-,-,.
COC(=O)CN1C(=O)C2(C(C#N)=C(N)Oc3c2c(C)nn3-c2ccccc2)c2ccccc21 (stereo unspecified),-,-,-,75,-,-,15
COc1ccc(C(=O)O/N=C2\C(=O)N(C)c3ccccc32)cc1,-,-,-,.,-,-,.
CS(=O)(=O)c1nc(-c2ccco2)cc(C(F)(F)F)n1,.,-,-,40,-,.,-
CCc1cccc(CC)c1-n1c(SCC(=O)N2CCc3ccccc32)nc(O)cc1=O,-,-,-,.,-,-,.
COc1ccc(Br)cc1C=NNS(=O)(=O)c1ccc(C)cc1,-,.,.,.,.,-,.
COc1ccccc1-c1cc(C(F)(F)F)nc(S(=O)(=O)CCCC(=O)N2CCCCC2C)n1 (stereo unspecified),-,-,-,56,-,-,7.2
Clc1ccc(-n2nnc(-c3cccnc3Cl)n2)cn1,-,-,-,-,-,-,.
c1ccc(CCNCc2cccs2)cc1,-,-,.,33,-,-,-
C/C(CC(=O)Nc1ccc(Cl)cn1)=N\NC(=O)Cc1cccs1,-,-,-,62,-,-,37
COc1ccc2oc(C(=O)OC(C)C(=O)NCc3ccccc3)c(C)c2c1 (stereo unspecified),-,-,-,-,-,-,.
O=c1cc(-c2ccc(C3CCCCC3)cc2)[nH][nH]1,-,-,-,76,-,-,1.9
COCCCN1C(=O)C(CC(=O)NCCN2CCOCC2)CC(C(=O)N(C(C)C)C(C)C)=C1C (stereo unspecified),-,.,.,.,.,.,.
CCOc1cc(C(c2c(C)[nH][nH]c2=O)c2c(C)[nH][nH]c2=O)ccc1OS(=O)(=O)c1ccc(C)cc1,-,-,-,97,-,-,0.49
CN1C(=O)/C(=C/c2ccc(-c3ccccc3[N+](=O)[O-])o2)SC1=Nc1ccc(Cl)c(C(=O)O)c1,-,-,-,45,-,-,23
COc1ccc(Cl)cc1NC(=O)CSc1nnc(C2CC2)n1N,-,.,.,.,.,-,.
Clc1ccc(-n2nnnc2Sc2ncnc3sccc23)cc1,-,-,-,38.5,-,-,10
CCCCC(=O)N1CCN(c2nc3ccc(Cl)cc3s2)CC1,-,-,-,-,-,-,.
Cc1cc(C)cc(OC(=O)CS(=O)c2ccc(C(F)(F)F)cc2[N+](=O)[O-])c1 (stereo unspecified),-,-,-,43,-,-,6.3
COc1ccc2oc(C(=O)OCC(=O)NCc3ccc(OC)c(OC)c3)c(C)c2c1,-,.,.,.,.,-,.
O=C(CSc1ccc(-c2ccccn2)nn1)Nc1ccc(F)c(F)c1,-,-,-,-,-,-,.
SMILES,FBA Mtb inh,Mtb bLac sens,Rv3671c inh,RecA intein inh,Mtb UGM inh,GDH-TPI inh,GFP chromo cs
O=C(CSc1nnc(NC(=O)C2CC(=O)N(c3ccc(F)cc3)C2)s1)NC1CCCC1 (stereo unspecified),-,-,-,-,-,-,.
O=C1NCC(COc2ccc([N+](=O)[O-])cc2)O1 (stereo unspecified),-,-,-,-,-,-,.
COc1ccccc1OCc1nc(C#N)c(N2CCCC2)o1,-,-,-,-,-,-,.
C/C(CC(=O)Nc1ccccn1)=N\NC(=O)Cc1cccc2ccccc12,-,-,-,87,-,-,8.6
Fc1ccc(-c2cnc[nH]2)cc1,-,-,-,-,-,-,.
[O-]C1=N/[N+](=C/c2ccc(Cl)cc2)CC1,-,-,-,72.7,-,-,28.6

# Screening results: PubChem BioAssay, several laboratories
